From PubChem BioAssay (NCI) come the findings set out here.

Common to all, as to test: NCI-60 one-dose screen, 48 h (100 = growth as untreated, 0 = no growth, -100 = all killed)
Holding throughout (conditions): 10 µM unless noted

Assay [1] concerns NCI-H23 lung.
Assay [2] relates to NCI-H226 lung.
Assay [3] relates to NCI-H322M lung.
Assay [4] deals with HOP-62 NSCLC.
Assay [5] has as its system NCI-H460 lung.
Assay [6] has as its system HOP-92 NSCLC.
Assay [7] deals with NCI-H522 lung.
Assay [8] concerns A549/ATCC NSCLC.
Assay [9] concerns 786-0 renal.
For assay [10], the system named is COLO 205 colon.
Assay [11] concerns DU-145 prostate.
Assay [12] relates to K-562 leukemia.
In assay [13] the test system is MALME-3M melanoma.
Assay [14] relates to MDA-MB-231 breast.
The test system of assay [15] is RXF 393 renal.
Assay [16] has as its system SF-268 CNS.
Assay [17] concerns SF-295 CNS.
Assay [18] has as its system SF-539 CNS.
Assay [19] relates to UACC-257 melanoma.
For assay [20], the system named is M14 melanoma.

The structures appear in SMILES notation. About 83,000 compounds went through this panel and 20% of them were active in at least one assay; those are over-represented in the sample as a whole.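 Activity criterion: percent growth below 10, measured after cells in 96-well plates were exposed to a single compound concentration for 48 hours.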 A number with no mark means an inactive call. Active and inactive are the calls of the source.

`COc1ccc2c(c1)c(-c1nc(N)nnc1-c1c[nH]c3ccccc13)cn2C`: the growth in assay [1] is 47.7%; in assay [2] it was 37.6%; in assay [3], 57.3%; in assay [4] it was 44.8%; in assay [5], 14.2%; in assay [6] it was 54%. For the same compound, the growth in assay [7] was 29.9%; in [8], 48.4%; in assay [9] it was 54.5%; in [10], 29.3%; in [11], 59.6%; in assay [12], 16.3%. The growth in assay [13] is 37.2%; in assay [14], 46.2%; in assay [15], 39.5%; in assay [16] it was 45.6%; in [17], 23.7%; in [18] it was 25.2%. Besides, the growth in assay [19] is 67.4%; in assay [20] it was 29.8%.

Consider `CS(=O)(=O)c1ccc(/C(=N/N=C(N)N)c2ccc(F)cc2)cc1`, for which the growth in assay [1] is 88.3%; in assay [2], 91%; in assay [3] it was 119%; in [4], 95.7%; in assay [5], 92.7%; in assay [6], 94.4%. For the same compound, the growth was 81.2% in [7]; 80.8% in [8]; 76.9% in assay [9]; 88% in [10]; 106% in [11]; 25.1% in [12]. Further, the growth in assay [13] was 97.4%; in assay [14], 105%; in assay [15], 86.1%; in [16], 78.9%; in [17], 71%; in assay [18], 99.5%. The growth was 76.9% in assay [19] and 67.2% in assay [20].

Regarding `Fc1ccc(-c2cn3c(-c4c[nH]c5ccc(Br)cc45)csc3n2)cc1`, the growth in assay [1] was 30.4%; in [2], 59.8%; in assay [3], 81.4%; in assay [4] it was 34.8%; in [5], 52.9%; in [6], 22.2%. Moreover, the growth in assay [7] is 85.1%; in [8] it was 78.6%; in assay [9], 97.2%; in assay [10] it was 76.9%; in assay [11], 67.4%; in assay [12], 90.3%. The growth in assay [13] is 51.4%; in [14], 15.5%; in assay [15], 79.6%; in assay [16], 50.9%; in [17], 64.1%; in assay [18] it was 34.3%. Further, the growth in [19] was 93.5%; in [20] it was 67.4%.

Consider `CC(C)NC(=O)c1cc(-c2ccc(NC(=O)Nc3ccc(F)c(C(F)(F)F)c3)cc2)nc2cccnc12`, for which the growth in assay [1] was 93.2%; in assay [2] it was 94.8%; in [3] it was 107%; in assay [4] it was 80.8%; in assay [5], 86.4%; in assay [6], 90.1%. The growth in [7] was 87.4%; in assay [8] it was 86.8%; in assay [9] it was 88.3%; in assay [10], 114%; in assay [11] it was 100%; in assay [12], 84.2%. The growth in [13] was 123%; in assay [14], 92.3%; in assay [15] it was 81.9%; in assay [16], 92%; in [17], 86.2%; in assay [18], 90.3%. The growth in assay [19] is 101%; in assay [20] it was 92.3%.

Regarding `O=c1c2ccccc2cc2n1CCN=C2c1ccccc1`, the growth in assay [1] is 93.8%; in [2] it was 96%; in assay [3] it was 99.7%; in assay [4] it was 116%; in [5], 101%; in assay [6], 81%. Moreover, the growth in assay [7] was 98%; in [8], 102%; in assay [9], 96.8%; in [10], 103%; in assay [11], 102%; in [12], 103%. Moreover, the growth in assay [13] was 102%; in assay [14], 96.2%; in assay [15], 96.2%; in assay [16], 97.2%; in [17], 103%; in assay [18], 98.6%. Moreover, the growth in [19] is 110%; in [20], 103%.

In the case of `CNC(=O)c1cc(Oc2ccc3c(c2)sc2nc(-c4ccc(N(C)C)cc4)cn23)ccn1`, the growth in assay [1] was 35.5%; in assay [2] it was 36.2%; in assay [3] it was 48.1%; in assay [4] it was 45.4%; in assay [5], 8.23% (active); in [6], 37.9%. The growth in [7] was 3.82% (active); in assay [8] it was 23.4%; in assay [9], 31%; in assay [10], 8.9% (active); in assay [11], 20.2%; in assay [12], 11.8%. The growth in [13] is 57.5%; in [14], 15.9%; in [15], 13.9%; in assay [16], 45.7%; in [17], 8.54% (active); in assay [18], -14% (active). The growth in [19] is 78.8%; in assay [20], 19.1%.

Regarding `NCCNC(=O)c1cccc(COc2ccccc2NC(=O)c2cc(Cl)c(Cl)[nH]2)c1`, the growth in assay [1] was 98.1%; in [2], 96.4%; in assay [3], 102%; in assay [4], 104%; in assay [5], 104%; in [6], 107%. The growth in [7] was 104%; in assay [8], 98.6%; in assay [9], 90.3%; in assay [10] it was 113%; in assay [11], 92.6%; in assay [12] it was 5.92% (active). Besides, the growth is 100% in assay [13]; 106% in assay [14]; 93.5% in assay [15]; 90.2% in assay [16]; 105% in assay [17]; 97.6% in assay [18]. The growth was 98.9% in assay [19] and 101% in assay [20].

For `CC(C)(C)Nc1nc2c(OCCc3ccccc3)cccn2c1-c1cccc(Oc2ccccc2)c1`, the growth is 11.1% in assay [1]; 15.2% in assay [2]; 15.8% in [3]; 11.1% in assay [4]; 8.14% (active) in [5]; -12.8% (active) in assay [6]. For the same compound, the growth in [7] is -26.1% (active); in assay [8], 16.3%; in assay [9], 8.48% (active); in assay [10], -93.8% (active); in assay [11] it was 25.5%; in assay [12] it was 15.7%. The growth is 0.427% (active) in [13]; 17.7% in assay [14]; -8.9% (active) in assay [15]; 32.4% in [16]; 6.47% (active) in assay [17]; -0.94% (active) in assay [18]. Besides, the growth in [19] is 6.07% (active); in assay [20], 18%.

With `N#Cc1c(-c2cccs2)cc(-c2cnccn2)nc1SCC(=O)N/N=C/c1ccc(Cl)cc1`, the growth in assay [1] was 100%; in assay [2], 98.1%; in [3], 99.3%; in assay [4], 99.1%; in assay [5], 103%; in [6] it was 89.4%. For the same compound, the growth is 93.7% in assay [7]; 94.6% in assay [8]; 93.9% in assay [9]; 115% in assay [10]; 104% in [11]; 96.7% in assay [12]. Moreover, the growth was 115% in [13]; 94.9% in [14]; 92.2% in assay [15]; 102% in [16]; 98.7% in [17]; 100% in assay [18]. Besides, the values for the growth in assay [19] and in assay [20] were 110% and 111%, respectively.
